# Data reported in PubChem BioAssay (EPA / NIEHS).
# Where a structure was tested more than once in an assay, its records may differ in their call. The source made the active and inactive calls. The calls were made as follows: active = hit-call score of the fitted dose curve at least 0.9, where 1 is the maximum; inactive = score below 0.9.
# Assay: CCTE_Shafer_MEA_dev_firing_rate_mean: CCTE's Neural Network Formation Assay for Mean Firing Rate, Shafer Lab (AID 2284031);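 as to AC50: curve fitted for loss of firing so AC50 reflects decreased mean firing rate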
# Procedure: CCTE_Shafer_MEA_dev assay is conducted using Axion Biosystems 48 well microelectrode array (MEA) plates and Maestro recording system. Each well of the MEA plate contains a grid of 16 microelectrodes embedded in the culture surface. Electrically active cells, such as neurons, can be cultured over the electrodes, and electrical activity in these cells can be recorded extracellularly. The spontaneous firing of neurons is captured from each electrode on a microsecond timescale providing both temporally and spatially precise data. […] The CCTE_Shafer_MEA_dev assay uses primary cultures of rat cortical neurons. Recordings are made on days post-plating 5, 7, 9 and 12. As these cultures mature over time, neural networks develop functional activity and form cohesive networks in which electrical activity can be highly coordinated. CCTE_Shafer_MEA_dev_firing_rate_mean is 1 of 19 assay components of the CCTE_Shafer_MEA_dev assay. It measures the frequency of spikes (action potential firings) as the total number of spikes divided by the length of the recording in a microelectrode array (MEA) using Axion Biosystems Maestro 768 channel amplifier with the AxIS adaptive spike detector. The firing rate is averaged across the active electrodes to report a well-mean value. To collapse across multiple recordings made on days post-plating 5, 7, 9 and 12, the trapezoidal area-under-the-curve of the component is calculated.Data from the assay component CCTE_Shafer_MEA_dev_firing_rate_mean was analyzed into 1 assay endpoint. This assay endpoint, CCTE_Shafer_MEA_dev_firing_rate_mean, was analyzed in the negative analysis fitting direction relative to DMSO as the negative control and baseline of activity. Using a type of functional reporter, gain or loss-of-signal activity can be used to understand electrical activity.
# On the day prior to culture, each well was coated thoroughly with 150 uL of 0.05% polyethyleneimine (PEI, Sigma Cat P3143) in 50 mM HEPES (Sigma Cat H7523) at a pH of 8. The plate was incubated at 37C for one hour. PEI was rinsed out with 500 uL of sterile water three times. Plates were stored at 4C until the day of culture. This culture was plated at a seeding density of 1.5 x 10^5 cells/well on a 48-well MEA plate, prepared as described above. Cells were administered via a 25 uL media/laminin ([…]; Sigma Cat L2020-1MG) drop directly onto the microelectrode array, as adding the cells with the laminin results in better attachment than pre-coating with laminin. After 2 hours, an additional 475 uL of cortical media was added and the cells returned to the incubator. Exposure starts at day 0 of plating and is continued over twelve days of network development until the experiment is terminated. Cells are fed with fresh medium on DIV 5 and 9, following the recordings on those days. The entire volume of media in the well is exchanged and any vehicle or compound treatment is renewed. Complete details are found in OP-NHEERL/ISTD/SBB/TJS/2015-03-r0 (available on request, email shafer.tim@epa.gov). Measurement of the electrical activity is non-invasive, and recordings can be made from the same plate over multiple different days of the culture. In cortical neurons, this allows for the measurement of extracellular action potentials over the period during which networks form in the MEA plate.
Structure (SMILES),AC50,outcome
CC1=C(/C=C/C(C)=C/C=C/C(C)=C/C(=O)O)C(C)(C)CCC1,2.98 µM (active),
CC(O)CO (stereo unspecified),,inactive
C=C(C)C(=O)OCCC(F)(F)C(F)(F)C(F)(F)C(F)(F)C(F)(F)C(F)(F)F,,inactive
CN1CCC[C@H]1c1cccnc1,,inactive
OCCC(F)(F)C(F)(F)C(F)(F)C(F)(F)C(F)(F)C(F)(F)F,,inactive
OCCC(F)(F)C(F)(F)C(F)(F)C(F)(F)C(F)(F)C(F)(F)C(F)(F)C(F)(F)F,,inactive
c1ccc2cc3c(ccc4ccccc43)cc2c1,,inactive
c1ccc2c(c1)Cc1ccccc1-2,,inactive
CC#C[C@]1(O)CC[C@H]2[C@@H]3CCC4=CC(=O)CCC4=C3[C@@H](c3ccc(N(C)C)cc3)C[C@@]21C,8.04 µM (active),inactive
c1ccc2c(c1)ccc1ccccc12,,inactive
